# Numbering of substitutions follows the chain as printed.
# Assays:
# Assay in all cases: yeast three-hybrid, YBZ-1, SC-Leu-His + 0.5 mM 3-AT, 4 days
# Conditions in all cases: tags: N-Gal4 AD-HA kept; label: inside an RPR1-promoter hybrid RNA with tandem MS2 sites; ssRNA
# PUM1 PUF domain R7-IFV = PUM1 PUF domain R7-IFV (Homo sapiens, UniProt Q14671 828-1176, S1079I;N1080F;E1083V)
# Summary of the method: (§1)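 The interaction score is the logarithmic change in variant frequency from input to selection. It uses log2, with a pseudocount of 1 for absent variants, and frequencies came from PCR-amplified, Illumina-sequenced repeat regions. The libraries were Pumilio-1 PUF domains randomized at the three base-contacting residues per repeat, co-expressed with matching RNA elements in strain YBZ-1 (LexA–MS2 coat fusion, HIS3 reporter). Plating lasted four days on SC-Leu (input) or SC-Leu-His + 0.5 mM 3-AT (selection).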
# PUM1 PUF domain R3-CRV = PUM1 PUF domain R3-CRV (Homo sapiens, UniProt Q14671 828-1176, Q939V)
# Summary of the method: as §1
# PUM1 PUF domain R3-RVQ = PUM1 PUF domain R3-RVQ (Homo sapiens, UniProt Q14671 828-1176, C935R;R936V)
# Summary of the method: as §1
# PUM1 PUF domain R3-GHF = PUM1 PUF domain R3-GHF (Homo sapiens, UniProt Q14671 828-1176, C935G;R936H;Q939F)
# Summary of the method: as §1
# PUM1 PUF domain R4-LGL = PUM1 PUF domain R4-LGL (Homo sapiens, UniProt Q14671 828-1176, N971L;H972G;Q975L)
# Summary of the method: as §1
# PUM1 PUF domain R6-FYQ = target: T1, PUM1 PUF domain R6-FYQ (Homo sapiens, UniProt Q14671 828-1176, N1043F)
# T1 sequence: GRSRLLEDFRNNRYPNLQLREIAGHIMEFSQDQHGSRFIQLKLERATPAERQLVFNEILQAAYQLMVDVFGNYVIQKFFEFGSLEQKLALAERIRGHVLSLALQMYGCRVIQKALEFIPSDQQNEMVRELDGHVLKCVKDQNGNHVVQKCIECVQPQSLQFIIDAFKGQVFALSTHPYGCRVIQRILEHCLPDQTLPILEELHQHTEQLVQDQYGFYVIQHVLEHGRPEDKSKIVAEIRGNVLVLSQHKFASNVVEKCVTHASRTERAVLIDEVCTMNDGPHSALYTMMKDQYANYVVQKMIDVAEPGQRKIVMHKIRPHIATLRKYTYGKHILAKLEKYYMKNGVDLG
# Summary of the method: as §1
# PUM1 PUF domain R6-LWG = target: T2, PUM1 PUF domain R6-LWG (Homo sapiens, UniProt Q14671 828-1176, N1043L;Y1044W;Q1047G)
# T2 sequence: T1 sequence with F216L, Y217W, Q220G
# Summary of the method: as §1
# PUM1 PUF domain R6-QYS = target: T3, PUM1 PUF domain R6-QYS (Homo sapiens, UniProt Q14671 828-1176, N1043Q;Q1047S)
# T3 sequence: T1 sequence with F216Q, Q220S
# Summary of the method: as §1
# PUM1 PUF domain R4-SLS = PUM1 PUF domain R4-SLS (Homo sapiens, UniProt Q14671 828-1176, N971S;H972L;Q975S)
# Summary of the method: as §1
# PUM1 PUF domain R5-MRV = PUM1 PUF domain R5-MRV (Homo sapiens, UniProt Q14671 828-1176, C1007M;Q1011V)
# Summary of the method: as §1
# PUM1 PUF domain R4-PWG = PUM1 PUF domain R4-PWG (Homo sapiens, UniProt Q14671 828-1176, N971P;H972W;Q975G)
# Summary of the method: as §1
# PUM1 PUF domain R5-QCL = PUM1 PUF domain R5-QCL (Homo sapiens, UniProt Q14671 828-1176, C1007Q;R1008C;Q1011L)
# Summary of the method: as §1
# PUM1 PUF domain R5-NAV = PUM1 PUF domain R5-NAV (Homo sapiens, UniProt Q14671 828-1176, C1007N;R1008A;Q1011V)
# Summary of the method: as §1
# PUM1 PUF domain R5-EGE = PUM1 PUF domain R5-EGE (Homo sapiens, UniProt Q14671 828-1176, C1007E;R1008G;Q1011E)
# Summary of the method: as §1
# PUM1 PUF domain R3-FSR = PUM1 PUF domain R3-FSR (Homo sapiens, UniProt Q14671 828-1176, C935F;R936S;Q939R)
# Summary of the method: as §1
# PUM1 PUF domain R5-RAD = PUM1 PUF domain R5-RAD (Homo sapiens, UniProt Q14671 828-1176, C1007R;R1008A;Q1011D)
# Summary of the method: as §1
# PUM1 PUF domain R5-LYD = PUM1 PUF domain R5-LYD (Homo sapiens, UniProt Q14671 828-1176, C1007L;R1008Y;Q1011D)
# Summary of the method: as §1
# PUM1 PUF domain R7-RRV = PUM1 PUF domain R7-RRV (Homo sapiens, UniProt Q14671 828-1176, S1079R;N1080R;E1083V)
# Summary of the method: as §1
# PUM1 PUF domain R7-DHV = PUM1 PUF domain R7-DHV (Homo sapiens, UniProt Q14671 828-1176, S1079D;N1080H;E1083V)
# Summary of the method: as §1
# PUM1 PUF domain R4-LFW = PUM1 PUF domain R4-LFW (Homo sapiens, UniProt Q14671 828-1176, N971L;H972F;Q975W)
# Summary of the method: as §1
sequence,measurement,setting,value
GGCUAGAACUAGUGGAUCCCCCGGCGCCCGGCGGCUCGAGCCCGGGUAAGUAUAAAUAGUCUGCAUGCCGCCGGGCGCCAUGCCUGCAGGUCGACUCUAGAAAACAUG,binding signal,PUM1 PUF domain R7-IFV,2.59 log2 enrichment (interaction score)
GGCUAGAACUAGUGGAUCCCCCGGCGCCCGGCGGCUCGAGCCCGGGUAAGUGUAAUUAGUCUGCAUGCCGCCGGGCGCCAUGCCUGCAGGUCGACUCUAGAAAACAUG,binding signal,PUM1 PUF domain R3-CRV,1.05 log2 enrichment (interaction score)
same,binding signal,PUM1 PUF domain R3-RVQ,2.03 log2 enrichment (interaction score)
same,binding signal,PUM1 PUF domain R3-GHF,2.21 log2 enrichment (interaction score)
GGCUAGAACUAGUGGAUCCCCCGGCGCCCGGCGGCUCGAGCCCGGGUAAGUGUAAAUAGUCUGCAUGCCGCCGGGCGCCAUGCCUGCAGGUCGACUCUAGAAAACAUG,binding signal,PUM1 PUF domain R4-LGL,3.33 log2 enrichment (interaction score)
same,binding signal,PUM1 PUF domain R6-FYQ,4.7 log2 enrichment (interaction score)
same,binding signal,PUM1 PUF domain R3-CRV,2.9 log2 enrichment (interaction score)
same,binding signal,PUM1 PUF domain R6-LWG,6.16 log2 enrichment (interaction score)
same,binding signal,PUM1 PUF domain R6-QYS,3.68 log2 enrichment (interaction score)
same,binding signal,PUM1 PUF domain R4-SLS,2.39 log2 enrichment (interaction score)
same,binding signal,PUM1 PUF domain R5-MRV,1.85 log2 enrichment (interaction score)
same,binding signal,PUM1 PUF domain R4-PWG,5.84 log2 enrichment (interaction score)
GGCUAGAACUAGUGGAUCCCCCGGCGCCCGGCGGCUCGAGCCCGGGUAAGUGUGAAUAGUCUGCAUGCCGCCGGGCGCCAUGCCUGCAGGUCGACUCUAGAAAACAUG,binding signal,PUM1 PUF domain R5-QCL,2.87 log2 enrichment (interaction score)
same,binding signal,PUM1 PUF domain R5-NAV,1.26 log2 enrichment (interaction score)
same,binding signal,PUM1 PUF domain R5-EGE,2.78 log2 enrichment (interaction score)
same,binding signal,PUM1 PUF domain R5-MRV,2.45 log2 enrichment (interaction score)
GGCUAGAACUAGUGGAUCCCCCGGCGCCCGGCGGCUCGAGCCCGGGUAAGUGUAAGUAGUCUGCAUGCCGCCGGGCGCCAUGCCUGCAGGUCGACUCUAGAAAACAUG,binding signal,PUM1 PUF domain R3-FSR,3.48 log2 enrichment (interaction score)
same,binding signal,PUM1 PUF domain R3-CRV,1.31 log2 enrichment (interaction score)
GGCUAGAACUAGUGGAUCCCCCGGCGCCCGGCGGCUCGAGCCCGGGUAAGUGUCAAUAGUCUGCAUGCCGCCGGGCGCCAUGCCUGCAGGUCGACUCUAGAAAACAUG,binding signal,PUM1 PUF domain R5-RAD,2.61 log2 enrichment (interaction score)
GGCUAGAACUAGUGGAUCCCCCGGCGCCCGGCGGCUCGAGCCCGGGUAAGUGUUAAUAGUCUGCAUGCCGCCGGGCGCCAUGCCUGCAGGUCGACUCUAGAAAACAUG,binding signal,PUM1 PUF domain R5-RAD,1.31 log2 enrichment (interaction score)
same,binding signal,PUM1 PUF domain R5-LYD,3.06 log2 enrichment (interaction score)
same,binding signal,PUM1 PUF domain R5-NAV,2.55 log2 enrichment (interaction score)
same,binding signal,PUM1 PUF domain R5-MRV,2.34 log2 enrichment (interaction score)
GGCUAGAACUAGUGGAUCCCCCGGCGCCCGGCGGCUCGAGCCCGGGUAAGUUUAAAUAGUCUGCAUGCCGCCGGGCGCCAUGCCUGCAGGUCGACUCUAGAAAACAUG,binding signal,PUM1 PUF domain R7-RRV,4.01 log2 enrichment (interaction score)
same,binding signal,PUM1 PUF domain R7-DHV,5.24 log2 enrichment (interaction score)
GGCUAGAACUAGUGGAUCCCCCGGCGCCCGGCGGCUCGAGCCCGGGUAAGUGUACAUAGUCUGCAUGCCGCCGGGCGCCAUGCCUGCAGGUCGACUCUAGAAAACAUG,binding signal,PUM1 PUF domain R4-PWG,5.43 log2 enrichment (interaction score)
GGCUAGAACUAGUGGAUCCCCCGGCGCCCGGCGGCUCGAGCCCGGGUAAGUCUAAAUAGUCUGCAUGCCGCCGGGCGCCAUGCCUGCAGGUCGACUCUAGAAAACAUG,binding signal,PUM1 PUF domain R7-RRV,4.92 log2 enrichment (interaction score)
GGCUAGAACUAGUGGAUCCCCCGGCGCCCGGCGGCUCGAGCCCGGGUAAGUGUAUAUAGUCUGCAUGCCGCCGGGCGCCAUGCCUGCAGGUCGACUCUAGAAAACAUG,binding signal,PUM1 PUF domain R4-LFW,3.89 log2 enrichment (interaction score)
same,binding signal,PUM1 PUF domain R4-PWG,6.71 log2 enrichment (interaction score)

# Reference: publication PMC8384837, “Expanding the binding specificity for RNA recognition by a PUF domain”
